# PubChem BioAssay (NCI)
# Compounds without any hit were thinned out: in the full panel of roughly 79,000, 15% have a hit. A number with no mark means an inactive call. Active and inactive are the calls of the source. No stated cut-off is given here; in the data, active means growth inhibition above about 70%; inactive means the rest.
# Tests used:
# [1] = NCI Yeast Anticancer Drug Screen. Data for the rad50 strain (AID 155);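 further: 0% = growth of vehicle-only cultures of the same strain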; conditions: S. cerevisiae rad50 strain growth inhibition; at 50.0 µM; active compounds read high
# Summary of the method: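 Yeast carrying a defined DNA repair defect were exposed to test compounds, and growth was compared with vehicle-treated controls to give percent inhibition.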
# [2] = NCI Yeast Anticancer Drug Screen. Data for the mec2-1 strain (AID 157); conditions: S. cerevisiae mec2-1 strain, at 50.0 µM, active compounds read high
# Summary of the method: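 Vehicle-treated cultures served as reference for growth inhibition of compound-exposed mec2-1 yeast.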
# [3] = NCI Yeast Anticancer Drug Screen. Data for the sgs1 mgt1 strain (AID 161);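 further: 0% = growth of cultures given vehicle only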; conditions: S. cerevisiae sgs1 mgt1 strain, at 50.0 µM, active compounds read high
# Summary of the method: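 Read-out: growth inhibition vs vehicle controls. Cells: mutant yeast strain deficient in DNA damage repair.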
# [4] = NCI Yeast Anticancer Drug Screen. Data for the cln2 rad14 strain (AID 165);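 further: 0% = growth equal to vehicle treated cultures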; conditions: S. cerevisiae cln2 rad14 strain, at 50.0 µM, active compounds read high
# Summary of the method: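 Each compound was tested on cln2 rad14 yeast. Inhibition of growth was calculated against vehicle-exposed controls.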
# [5] = NCI Yeast Anticancer Drug Screen. Data for the bub3 strain (AID 167); conditions: S. cerevisiae bub3 mutant strain, at 50.0 µM, active compounds read high
# Summary of the method: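 Compounds were applied to a genetically altered yeast strain carrying a cell-cycle control defect. Growth inhibition was scored against vehicle-treated controls.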
# [6] = NCI Yeast Anticancer Drug Screen. Data for the mlh1 rad18 strain (AID 175); conditions: S. cerevisiae mlh1 rad18 strain growth inhibition; at 50.0 µM; active compounds read high
# Summary of the method: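 Vehicle-treated cultures served as the reference for growth inhibition in a yeast strain carrying DNA damage repair alterations exposed to each compound.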
Structure (SMILES),growth inhibition [1],growth inhibition [2],growth inhibition [3],growth inhibition [4],growth inhibition [5],growth inhibition [6]
CN(C)C(=S)SCCC(=O)O,3.05%,-4.3%,6.05%,8.5%,-2.65%,-8.2%
CN1CCc2ccccc2/C(=C(/O)c2ccccc2)C1=O,28.8%,7.15%,12.3%,24.9%,13.3%,10.1%
CCCCCCCC/C=C/CCCCCCCC(=O)O,-25%,-37.2%,-20.6%,-16.8%,-16.2%,-50.9%
O=C1NC(N2CCCC(CO)C2)=N/C1=C\c1ccc(Cl)cc1 (configuration not stated),25.6%,-10.9%,-18.9%,23.6%,-17.8%,-19.1%
CC(C)(C)CNCCCBr,-19.9%,-4.8%,-9.05%,-13.3%,30.8%,8.15%
CC(CO)(CO)N1C(=O)c2cccc3cc([N+](=O)[O-])cc(c23)C1=O,31.4%,29.1%,50.1%,31.1%,35.2%,14.3%
O=C1c2ccccc2C(=O)c2c1oc1c2ccc2ccccc21,-8.15%,7%,-4.35%,-16.1%,-5.25%,8.5%
C=C(C)c1nn(-c2ccccc2)c2c1C(=O)CC(C)O2 (configuration not stated),-12.2%,-26.2%,1.8%,29.2%,-7.45%,8.5%
CC1NC(=O)C2Cc3ccc(O)c(c3)Oc3cccc(c3)C(O)C(C(=O)N2C)N(C)C(=O)C(C)NC(=O)C(Cc2ccc(O)c(O)c2)N(C)C(=O)C(C)NC1=O (configuration not stated),6.75%,-19.3%,6.6%,6.15%,10.7%,6.55%
CNc1ccc(C(=O)NC(CCC(=O)O)C(=O)O)cc1I (configuration not stated),36.6%,-6.2%,-4.1%,0.15%,5.5%,10.3%
O=C1CC2C1C1C=CC2n2c(=O)n(-c3ccccc3)c(=O)n21 (configuration not stated),-11.6%,9.05%,13.5%,6%,2.2%,15.4%
O=[N+]([O-])c1ccccc1S(=O)(=O)c1ccccc1[N+](=O)[O-],-26.4%,-9.45%,-14.1%,-10%,-1.5%,-21%
CS(=O)CC(=N\N)/C(CS(C)=O)=N/N (configuration not stated),-60%,-20.8%,-19.7%,-21.4%,-1.15%,-5.75%
CSc1ncc2c(n1)-c1ccccc1OC2N1CCCCC1 (configuration not stated),9.8%,13.7%,7.4%,-3.45%,23.4%,38.7%
Cc1cc(N(CCC#N)CCC#N)ccc1/C=C(\NC(=O)/C=C/c1ccccc1)C(N)=O,3.15%,-7.85%,15.1%,-10.6%,-33.1%,-15.8%
C(CN1CCC2CCC(C2)C1)=C(c1ccccc1)c1ccccc1 (configuration not stated),3.75%,-1.3%,15.3%,-17.9%,26.1%,4.35%
O=C(O)c1ccc(O)c([N+](=O)[O-])c1,8.2%,-33.5%,6.5%,9%,6.85%,27.2%
CCCCCCc1cc(C(=O)N/N=C/c2ccccc2O)c2ccccc2n1,-35.2%,-8.1%,16%,-13.2%,67.6%,-2.95%
CCOC(=O)C(C#N)(C1C=CCC1)C1C=CCC1 (configuration not stated),-1.9%,-0.1%,14.3%,43.9%,46.3%,13.3%

Structure (SMILES),growth inhibition [1],growth inhibition [2],growth inhibition [3],growth inhibition [4],growth inhibition [5],growth inhibition [6]
COc1ccc(CC2c3cc(OC)c(OC)cc3CCN2C(=O)OCc2ccccc2)cc1OC (configuration not stated),25.3%,-4.1%,2.35%,19.6%,8.65%,12.1%
C/C(Nc1ccc(F)cc1)=C1/CCOC1=O,9.8%,-17.9%,-1.5%,-43.5%,13.8%,-11.5%
CC1=CC(C/C(C)=C/COc2ccc3ccc(=O)oc3c2)OC1=O (configuration not stated),8.15%,-38.9%,11.7%,11.3%,-0.8%,7.75%
COC(=O)CCC(CCc1ccccc1)(C(C)=O)C(C)=O,-2.4%,-13.1%,-16.5%,-4.05%,19.3%,7.7%
C=C(Br)CN(C(C)=O)C1CCCCC1,-9.2%,-10.7%,8.05%,18.6%,15%,26.8%
COc1ccc2c(c1)/C(=C/c1cc(OC)c(OC)c(OC)c1)C(=O)N2,4.3%,-27.2%,-8.7%,-1.4%,1.2%,2.85%
O=C1CCSc2c(cnc3ccccc23)N1,-17.1%,-12.4%,-26.4%,-18.1%,-18.6%,-46.8%
CCCCCCCCCCCCCCCCCC(=O)OCC1OC(OC2(OC(=O)CCCCCCCCCCCCCCCCC)OC(COC(=O)CCCCCCCCCCCCCCCCC)C(OC(=O)CCCCCCCCCCCCCCCCC)C2OC(=O)CCCCCCCCCCCCCCCCC)C(OC(=O)CCCCCCCCCCCCCCCCC)C(OC(=O)CCCCCCCCCCCCCCCCC)C1OC(=O)CCCCCCCCCCCCCCCCC (configuration not stated),17.2%,6%,25.4%,-2.75%,17.9%,23.8%
CC(C)(CCl)c1ccccc1,-10.6%,-3.1%,-6.3%,0.75%,4%,-0.55%
Fc1cccc(-c2nnc(-c3cccc4ccccc34)o2)c1,-8.65%,-1.8%,-0.5%,-49.8%,1.45%,-5.1%
COC(=O)C1OC1(C)c1ccccc1 (configuration not stated),2.3%,4.6%,-0.25%,-0.35%,-1.95%,-2.55%
CC(O)CNC(C)(C)CN (configuration not stated),-7.45%,-15.5%,-10.4%,4.4%,-18.8%,-4%
C[n+]1ccc(/C(C#N)=N/O)cc1,-16.4%,-39.9%,-20.6%,20.6%,-25.8%,-28.9%
Oc1cccnc1I,24.4%,3.1%,18.5%,19.5%,18%,10.2%
CCOC(=O)C(O)(C#CC(C)C)C1CCCC1 (configuration not stated),-15%,13%,-4.65%,5%,-6.4%,-6.65%
NC(=O)C(=CN1C(=O)/C(=C/c2ccccc2O)SC1=S)C(N)=O,-21.6%,2.9%,10.9%,28.4%,-4.85%,-24.1%
O=C1CN(c2ccccc2)Cc2nc(Cl)ccc2N1,39.9%,7.45%,24.4%,17.4%,3.55%,72.5% (active)
Cc1ccc(-n2c(=S)n(-c3ccccc3C)c3nc4ccccc4nc2/c3=N\Nc2ccccc2)cc1,-6.85%,3.5%,-14.8%,-16.1%,1.3%,-22.1%
